Several values for one entry are separate records, joined by “and”; a condition that tells them apart may be missing. Equal values may be shown once. The panel holds about 83,000 compounds, 20% with a hit somewhere; the sample as a whole holds those more often.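 Interpretation: 100, growth as untreated; towards 0, rising growth inhibition; 0, no net growth; 0 to -100, cell death. Compounds scoring below 10 were considered active.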 Activity calls are given as the source filed them.
The compounds below were run on HL-60(TB) leukemia (assay: NCI-60 one-dose screen, 48 h (100 = growth as untreated, 0 = no growth, -100 = all killed)). Conditions: 10 µM unless noted.

SMILES	growth
COc1cc(CSc2nc3ccc(Cl)cc3c(=O)n2Cc2ccccc2)cc(OC)c1OC	14.7% (inactive)
COc1ccc2c(c1)c1nc3cc(C)c(C)cc3nc1n2CCN(C)C	-26.4% (active)
Cc1cc(SCc2ccc(Cl)cc2Cl)nc(SCc2ccc(Cl)cc2Cl)n1	95.6% (inactive)
CCN1C(=S)N(c2ccccc2)C2NC(=S)N(/N=C/C=C/c3ccccc3OC)C21 (centres undefined)	-52.9% (active)
Cc1cccc(Cl)c1NC(=O)c1ccc2nc(NC(=O)NCCN(C)C)sc2c1	115% (inactive)
CC(=O)Nc1cccc2cc(O)ccc12	114% (inactive) and 76.6% (inactive) and 104% (inactive)
CN(C)c1ccc(/C=C/C=N/NC(=O)c2cc(O)c(O)c(O)c2)cc1	84.2% (inactive)
COc1ccc(S(=O)(=O)Nc2cc(/C=C\c3cc(OC)c(OC)c(OC)c3)cc(OC)c2OC)cc1	-42.1% (active)
COc1ccc(C/C(C)=C(/c2ccc(OCCN3CCCCC3)cc2)c2ccc(OC(=O)NCc3ccccc3)cc2)cc1	-75.1% (active)
O=[N+]([O-])c1cccc(/C=C/c2ccc3ccccc3n2)c1	90.8% (inactive)
COc1cccc(C2C3=C(COC3=O)N(CCO)c3cc(OC)ccc32)c1 (centres undefined)	-25.9% (active)
O=C1Nc2ccccc2/C1=C\c1nc(C2CCN(S(=O)(=O)c3ccc(F)cc3)CC2)n2ccccc12	92.3% (inactive)
CC(C)Cc1ccc(C(C)C(=O)NCc2ccc(Cn3c(=O)sn(CCCI)c3=O)cc2)cc1 (centres undefined)	74.9% (inactive) and -41.5% (active)
CS(=O)(=O)c1nccc(-c2c(-c3cccc(OCCc4ccccc4)c3)nc3sccn23)n1	99.4% (inactive)
O=C1c2cc3c(cc2-c2c1c1ccc(Cl)cc1c(=O)n2CCCNCCO)OCO3	-64% (active)
COc1ccc(-c2csc(NC(=O)c3ccc(Cc4n[nH]c(=O)c5cccnc45)cc3)n2)cc1	104% (inactive)
COC(=O)c1nc(-c2ccc(C)cc2)oc1S(=O)(=O)c1cccc(OC)c1	44.7% (inactive)
COc1cc(/C=C\c2cc(/C=C\c3ccc(O)c(OC)c3)n(C(=O)COc3ccc(Cl)cc3Cl)n2)ccc1O	-18.7% (active)
COc1cc(-c2nc(-c3ccccc3)c(-c3ccccc3)[nH]2)cc(OC)c1O	-8.92% (active)
CN1CCN(CC(=O)N(C)c2ccc(N=C(c3ccccc3)c3c(O)[nH]c4ccc(C#N)cc34)cc2)CC1	14.9% (inactive)

SMILES	growth
CCN1CCN(Cc2ccc(NC(=O)Nc3ccc(-n4ccc5c(NC(=O)c6ccccc6)nccc54)cc3)cc2C(F)(F)F)CC1	35.8% (inactive)
COc1ccc(SC2c3cc(OC)c(OC)cc3Oc3nc(N)c(C#N)c(N)c32)cc1 (centres undefined)	-51.5% (active)
CNc1ccc2nc3ccc(=[N+](C)C)cc-3sc2c1	-22.9% (active) and 5.72% (active)
N#C/C(=C\c1ccc(-c2ccc(Cl)cc2)o1)C(=O)Nc1ncc(Cc2ccc(Cl)cc2)s1	80.1% (inactive)
COc1cc(/C=C/C(=O)Nc2cccnc2Nc2cc(OC)c(OC)c(OC)c2)cc(OC)c1OC	89.1% (inactive)
COc1ccc(Cn2cc(Cn3c(=O)c(-c4nc5ccccc5[nH]4)cc4ccccc43)nn2)c(OC)c1OC	7.75% (active)
CCOC(=O)c1ccncc1	97.3% (inactive)
COc1cc(CNC(=O)CCCC/C=C/C(C)C)ccc1OCc1nnc(Nc2ccc([N+](=O)[O-])cc2)o1	101% (inactive)
CC(=O)Oc1c(Cl)c(Cl)c(Cl)c(Cl)c1Cl	82.2% (inactive)
Cc1c2ccccc2c(C)c2c1ccc1ccccc12	69.9% (inactive)
CCOC(=O)Nc1ccc(-c2nc(-c3cccc(OC)c3)c(-c3ccnc(Br)c3)[nH]2)cc1	-18.7% (active)
CCOC(=O)N1CCN(CCCCOc2ccc(C(C)(C)CC)cc2)CC1	79.1% (inactive)
CN(C)CCCn1c(=O)c2ccccc2c2ccccc21	63.4% (inactive)
Cc1cc(=O)[nH]c(N=Nc2c(O)[nH]c3ccccc23)n1	79.8% (inactive)
Cc1cc(NCc2cc(Nc3ccnc4cc(Cl)ccc34)ccc2F)nc(N2CCSCC2)n1	-61.4% (active)
CCOC(=O)c1ccc2[nH]c(O)c(C(=Nc3ccc(N(C)C(=O)CN4CCN(C)CC4)cc3)c3ccccc3)c2c1	-52.6% (active)
NS(=O)(=O)c1ccc(CCN2C(=O)C=CC2=O)cc1	99.6% (inactive)
Oc1c(Cl)cc(Cl)c2cccnc12	56.4% (inactive) and 5.89% (active)
CC(=O)N1N=C(c2ccc(C(F)(F)F)c(F)c2)CC1c1[nH]c(C)c(C(=O)NCC(F)(F)F)c1C (centres undefined)	111% (inactive)

Reference: PubChem BioAssay (NCI)
